The source of these data is PubChem BioAssay (NCI).

What all share (experiment): NCI-60 one-dose screen, 48 h (100 = growth as untreated, 0 = no growth, -100 = all killed)
What all share (conditions): 10 µM

For experiment [1], the system named is HT29 colon.
Experiment [2] relates to SNB-75 CNS.
Experiment [3] has as its system SNB-19 CNS.
Experiment [4] relates to U251 CNS.
The subject of experiment [5] is PC-3 prostate.
In experiment [6] the test system is SK-MEL-5 melanoma.
In experiment [7] the test system is UACC-62 melanoma.
The test system of experiment [8] is LOX IMVI melanoma.
For experiment [9], the system named is SK-MEL-28 melanoma.
Experiment [10] relates to SK-MEL-2 melanoma.
The subject of experiment [11] is EKVX NSCLC.
The test system of experiment [12] is SN12C renal.
In experiment [13] the test system is UO-31 renal.
Experiment [14] concerns TK-10 renal.
Experiment [15] relates to ACHN renal.
For experiment [16], the system named is CAKI-1 renal.
For experiment [17], the system named is A498 renal.
In experiment [18] the test system is CCRF-CEM leukemia.
Experiment [19] deals with MOLT-4 leukemia.

The panel holds about 83,000 compounds, 20% with a hit somewhere; the sample as a whole holds those more often.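 In brief: 96-well plates, 48 h treatment, single concentration, percent growth endpoint.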 Unmarked numbers belong to inactive results. The source made the active and inactive calls. Rule for the calls: active = growth percent below 10; inactive = the rest.

Consider `Clc1ccc(/C=N/Nc2ncnc3sc4c(c23)CCN(Cc2ccccc2)C4)cc1`, for which the growth was -75.3% (active) in experiment [1]; -85% (active) in experiment [2]; 18.4% in experiment [3]; -83.8% (active) in experiment [4]; -59.7% (active) in [5]; 38.9% in [6]. In addition, the growth in [7] was 18.9%; in [8], -52.1% (active); in experiment [9], -19% (active); in experiment [10], 93.5%; in experiment [11], 56.7%; in experiment [12], -62.4% (active). Also, the growth was 22.1% in [13]; -76.1% (active) in experiment [14]; 27.4% in [15]; 34.5% in experiment [16]; -32.2% (active) in [17]; -24.2% (active) in [18]. In addition, the growth in experiment [19] is 4.13% (active).
For `CCCCSc1nc(Nc2ccc(/C(C)=N/NC(N)=S)cc2)c(C#N)c(-c2ccc(OC)cc2)n1`, the growth in experiment [1] was 86.7%; in experiment [3] it was 63.8%; in experiment [4], 22.8%; in experiment [5] it was 85.2%; in [6] it was 46.2%; in experiment [7], 44.7%. Moreover, the growth in experiment [8] is -10.1% (active); in experiment [9] it was 90.5%; in experiment [10], 104%; in experiment [11], 79.4%; in [12], 7.27% (active); in [13], -19.7% (active). Moreover, the growth is -0.624% (active) in experiment [14]; 55.2% in experiment [15]; 51.6% in experiment [16]; 32.2% in experiment [17]; 86.2% in [18]; 67.7% in [19].
For `C=C[C@H]1[C@H](O[C@@H]2OC(CO)[C@@H](O)[C@H](O)C2OC(=O)c2c(O)cc(O)cc2-c2cccc(O)c2)OC=C2C(=O)OCC[C@H]21` (some centres not stated), the growth in experiment [1] is 108%; in experiment [2], 93.2%; in [3], 97.2%; in experiment [4], 104%; in [5], 103%; in experiment [6], 100%. Besides, the growth is 98% in [7]; 99.3% in [8]; 102% in experiment [9]; 106% in experiment [10]; 93.8% in experiment [11]; 89.3% in [13]. In addition, the growth was 102% in [14]; 105% in [15]; 93.9% in experiment [16]; 106% in experiment [17]; 106% in [18].
Take `Cc1nn(-c2ccccc2)c2ncn(CC(=O)N/N=C/c3c[nH]c4ccccc34)c(=O)c12`: the growth is 99.5% in [1]; 78.5% in experiment [2]; 91.5% in experiment [3]; 83.8% in experiment [4]; 65.4% in [5]; 85.5% in experiment [6]. For the same molecule, the growth in [7] was 80.7%; in [8], 84.4%; in experiment [9] it was 114%; in experiment [10] it was 86.3%; in experiment [11], 61.2%; in [12], 89.7%. Further, the growth in experiment [14] was 107%; in [15] it was 85.2%; in experiment [16], 71.9%; in [17], 79.5%; in experiment [18], 85%; in experiment [19], 55.8%.
